Laboratory results: the supplement of paper PMC10849652
About 7,900 targets were measured; listed, in parts, are those with a hit and a random draw of the rest. About 0.6% of all pairs of compound and target were hits.

These targets were tested with CC(C)N(C[C@H]1O[C@@H](n2cnc3c(N)ncnc32)[C@H](O)[C@@H]1O)[C@H]1C[C@@H](CCc2nc3cc(C(C)(C)C)ccc3[nH]2)C1 [pinometostat] (assay: log2 fold change, soluble protein after heating vs DMSO (PISA); higher = thermal stabilisation; K562 cells, 10 uM, 30 min; active = over 0.2 and 3.5 SD of the protein, either way, in both replicates (recomputed)).
In short: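 K562 cells at 2×10^6 cells/mL were treated for 30 min with 10 μM compound, and aliquots were heated for 3 min over 48°C-58°C before pooling. Extraction used PBS with 0.5% NP-40 at 4°C, and soluble protein was the supernatant after 21,000xg for 90 min, measured by TMTpro 16plex LC-MS/MS with channel sums equalised. Thermal stability values, relative to control samples and from duplicates, are log2 fold changes.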

Chain of UniProt Q15526 (Q15526 whole entry, looked up): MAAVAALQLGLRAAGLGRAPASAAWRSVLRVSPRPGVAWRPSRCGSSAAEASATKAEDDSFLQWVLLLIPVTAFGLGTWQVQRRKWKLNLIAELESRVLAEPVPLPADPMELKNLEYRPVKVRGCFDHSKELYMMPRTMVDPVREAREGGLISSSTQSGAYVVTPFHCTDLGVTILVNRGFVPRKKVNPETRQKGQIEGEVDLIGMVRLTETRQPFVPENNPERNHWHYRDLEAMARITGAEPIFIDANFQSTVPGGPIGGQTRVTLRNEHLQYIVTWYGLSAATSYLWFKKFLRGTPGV
Chain of UniProt O60271 (O60271 whole entry, looked up): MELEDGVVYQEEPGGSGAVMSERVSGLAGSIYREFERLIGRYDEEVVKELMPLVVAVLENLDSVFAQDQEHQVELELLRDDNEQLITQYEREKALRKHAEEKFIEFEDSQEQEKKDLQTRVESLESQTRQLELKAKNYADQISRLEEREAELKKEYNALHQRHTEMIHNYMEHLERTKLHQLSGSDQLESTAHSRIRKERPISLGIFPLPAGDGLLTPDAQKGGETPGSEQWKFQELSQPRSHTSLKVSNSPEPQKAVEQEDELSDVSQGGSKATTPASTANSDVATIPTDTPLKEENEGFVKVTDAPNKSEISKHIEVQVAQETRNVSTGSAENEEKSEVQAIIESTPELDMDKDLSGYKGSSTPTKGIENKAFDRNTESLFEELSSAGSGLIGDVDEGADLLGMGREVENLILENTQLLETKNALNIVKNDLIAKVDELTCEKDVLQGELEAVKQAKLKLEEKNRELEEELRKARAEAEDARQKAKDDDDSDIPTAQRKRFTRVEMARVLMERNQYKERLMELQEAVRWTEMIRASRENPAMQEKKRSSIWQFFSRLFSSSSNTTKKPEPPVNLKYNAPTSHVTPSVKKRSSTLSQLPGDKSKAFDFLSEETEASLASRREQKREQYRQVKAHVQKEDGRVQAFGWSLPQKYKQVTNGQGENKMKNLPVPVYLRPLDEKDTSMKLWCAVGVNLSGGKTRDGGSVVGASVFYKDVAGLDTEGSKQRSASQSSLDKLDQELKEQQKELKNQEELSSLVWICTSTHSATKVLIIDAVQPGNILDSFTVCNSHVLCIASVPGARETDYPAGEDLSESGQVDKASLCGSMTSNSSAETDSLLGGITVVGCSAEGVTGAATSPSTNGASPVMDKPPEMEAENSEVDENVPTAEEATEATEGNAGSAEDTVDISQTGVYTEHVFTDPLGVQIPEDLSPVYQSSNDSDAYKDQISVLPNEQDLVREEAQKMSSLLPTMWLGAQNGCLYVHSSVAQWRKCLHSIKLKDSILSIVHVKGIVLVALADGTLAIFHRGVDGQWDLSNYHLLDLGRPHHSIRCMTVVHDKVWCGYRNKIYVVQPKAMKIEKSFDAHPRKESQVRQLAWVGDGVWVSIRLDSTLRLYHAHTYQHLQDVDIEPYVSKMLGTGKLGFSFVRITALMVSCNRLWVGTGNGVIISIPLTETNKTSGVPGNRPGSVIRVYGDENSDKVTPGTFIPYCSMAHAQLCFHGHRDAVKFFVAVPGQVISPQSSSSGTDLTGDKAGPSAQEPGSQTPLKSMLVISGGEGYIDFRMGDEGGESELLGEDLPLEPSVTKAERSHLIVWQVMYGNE
Chain of UniProt Q5T5C0 (Q5T5C0 whole entry, looked up): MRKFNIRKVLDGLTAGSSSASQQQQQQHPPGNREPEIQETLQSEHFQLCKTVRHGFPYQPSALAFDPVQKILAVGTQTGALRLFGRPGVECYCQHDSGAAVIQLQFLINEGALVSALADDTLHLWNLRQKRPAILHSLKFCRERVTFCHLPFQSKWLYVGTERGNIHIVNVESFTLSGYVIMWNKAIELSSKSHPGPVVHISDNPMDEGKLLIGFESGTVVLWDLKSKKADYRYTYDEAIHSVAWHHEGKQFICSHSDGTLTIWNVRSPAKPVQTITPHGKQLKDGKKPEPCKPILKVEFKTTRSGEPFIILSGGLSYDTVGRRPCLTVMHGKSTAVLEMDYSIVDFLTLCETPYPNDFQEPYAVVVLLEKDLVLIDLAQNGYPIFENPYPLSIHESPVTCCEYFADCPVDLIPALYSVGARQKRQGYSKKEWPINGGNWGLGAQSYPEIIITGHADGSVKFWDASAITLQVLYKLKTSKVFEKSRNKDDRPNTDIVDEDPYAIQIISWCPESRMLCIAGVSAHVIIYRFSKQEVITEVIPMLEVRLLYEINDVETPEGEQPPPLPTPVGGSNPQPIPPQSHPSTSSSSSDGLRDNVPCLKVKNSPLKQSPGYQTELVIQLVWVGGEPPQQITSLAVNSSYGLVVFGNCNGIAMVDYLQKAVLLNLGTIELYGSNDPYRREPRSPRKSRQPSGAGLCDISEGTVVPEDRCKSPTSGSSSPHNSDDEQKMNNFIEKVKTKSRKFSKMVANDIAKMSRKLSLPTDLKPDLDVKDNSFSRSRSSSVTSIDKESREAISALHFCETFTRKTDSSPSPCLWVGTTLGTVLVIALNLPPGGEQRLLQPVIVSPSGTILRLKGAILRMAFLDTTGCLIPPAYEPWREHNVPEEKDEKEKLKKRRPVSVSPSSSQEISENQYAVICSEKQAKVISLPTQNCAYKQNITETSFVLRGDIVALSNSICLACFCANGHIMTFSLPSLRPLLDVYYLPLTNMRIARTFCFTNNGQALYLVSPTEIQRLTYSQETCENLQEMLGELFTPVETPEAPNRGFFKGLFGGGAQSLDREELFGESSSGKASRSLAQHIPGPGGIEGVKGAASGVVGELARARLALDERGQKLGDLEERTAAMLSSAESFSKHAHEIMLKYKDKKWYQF
Chain of UniProt Q01130 (Q01130 whole entry, looked up): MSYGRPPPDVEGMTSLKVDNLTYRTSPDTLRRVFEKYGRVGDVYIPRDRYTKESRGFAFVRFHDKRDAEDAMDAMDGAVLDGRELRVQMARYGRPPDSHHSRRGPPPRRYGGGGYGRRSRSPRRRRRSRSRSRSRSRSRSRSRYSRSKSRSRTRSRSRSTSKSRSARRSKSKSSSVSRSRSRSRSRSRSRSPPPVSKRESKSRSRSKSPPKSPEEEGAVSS
Chain of UniProt Q8WUH2 (Q8WUH2 whole entry, looked up): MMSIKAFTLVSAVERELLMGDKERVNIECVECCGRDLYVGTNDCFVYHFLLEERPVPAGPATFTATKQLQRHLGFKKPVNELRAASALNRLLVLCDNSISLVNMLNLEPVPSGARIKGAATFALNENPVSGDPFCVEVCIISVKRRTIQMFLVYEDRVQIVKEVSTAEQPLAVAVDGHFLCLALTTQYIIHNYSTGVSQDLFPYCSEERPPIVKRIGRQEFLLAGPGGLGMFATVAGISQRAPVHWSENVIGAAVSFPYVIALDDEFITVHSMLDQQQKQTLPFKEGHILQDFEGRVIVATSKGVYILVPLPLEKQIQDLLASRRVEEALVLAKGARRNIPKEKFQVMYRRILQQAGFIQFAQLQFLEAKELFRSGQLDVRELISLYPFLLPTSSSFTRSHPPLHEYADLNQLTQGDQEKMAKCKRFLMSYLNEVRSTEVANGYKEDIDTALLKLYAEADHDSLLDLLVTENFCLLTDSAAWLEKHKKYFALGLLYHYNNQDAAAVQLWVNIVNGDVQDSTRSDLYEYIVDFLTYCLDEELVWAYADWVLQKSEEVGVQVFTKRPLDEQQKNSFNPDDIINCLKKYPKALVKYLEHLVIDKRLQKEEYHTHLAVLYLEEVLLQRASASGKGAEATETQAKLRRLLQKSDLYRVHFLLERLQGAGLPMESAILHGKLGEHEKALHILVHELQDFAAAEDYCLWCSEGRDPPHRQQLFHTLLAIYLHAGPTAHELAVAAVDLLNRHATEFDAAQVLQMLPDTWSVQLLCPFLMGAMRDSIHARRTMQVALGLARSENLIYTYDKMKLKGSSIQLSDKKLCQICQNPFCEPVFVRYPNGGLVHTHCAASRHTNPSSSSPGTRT
Chain of UniProt Q9H5Q4 (Q9H5Q4 whole entry, looked up): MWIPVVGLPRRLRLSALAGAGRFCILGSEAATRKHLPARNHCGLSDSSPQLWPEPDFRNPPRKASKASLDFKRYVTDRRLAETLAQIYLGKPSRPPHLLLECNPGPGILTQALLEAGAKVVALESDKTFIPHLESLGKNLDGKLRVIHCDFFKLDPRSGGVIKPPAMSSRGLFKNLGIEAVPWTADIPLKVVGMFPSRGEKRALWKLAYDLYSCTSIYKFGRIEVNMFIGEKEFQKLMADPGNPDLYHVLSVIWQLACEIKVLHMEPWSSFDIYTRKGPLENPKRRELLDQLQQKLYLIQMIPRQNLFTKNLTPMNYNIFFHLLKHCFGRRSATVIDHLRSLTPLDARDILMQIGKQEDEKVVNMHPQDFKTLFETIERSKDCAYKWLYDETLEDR
Chain of UniProt Q9NYB0 (Q9NYB0 whole entry, looked up): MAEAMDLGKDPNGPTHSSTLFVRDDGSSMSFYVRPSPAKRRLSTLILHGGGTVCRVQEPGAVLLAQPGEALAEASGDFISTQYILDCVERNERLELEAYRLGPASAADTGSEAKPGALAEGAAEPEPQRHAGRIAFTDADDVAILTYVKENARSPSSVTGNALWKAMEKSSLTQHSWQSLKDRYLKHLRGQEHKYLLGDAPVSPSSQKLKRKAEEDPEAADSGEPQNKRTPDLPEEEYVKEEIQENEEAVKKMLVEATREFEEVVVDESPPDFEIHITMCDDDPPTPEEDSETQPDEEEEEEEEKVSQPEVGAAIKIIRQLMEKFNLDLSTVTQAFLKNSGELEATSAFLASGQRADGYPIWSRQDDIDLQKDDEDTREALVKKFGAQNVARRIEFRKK
Chain of UniProt Q16385 (Q16385 whole entry, looked up): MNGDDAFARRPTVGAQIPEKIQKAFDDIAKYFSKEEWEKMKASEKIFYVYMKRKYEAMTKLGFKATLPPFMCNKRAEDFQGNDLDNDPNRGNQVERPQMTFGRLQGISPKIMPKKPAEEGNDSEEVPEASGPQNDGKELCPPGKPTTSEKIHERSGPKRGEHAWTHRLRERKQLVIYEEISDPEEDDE
Chain of UniProt O00193 (O00193 whole entry, looked up): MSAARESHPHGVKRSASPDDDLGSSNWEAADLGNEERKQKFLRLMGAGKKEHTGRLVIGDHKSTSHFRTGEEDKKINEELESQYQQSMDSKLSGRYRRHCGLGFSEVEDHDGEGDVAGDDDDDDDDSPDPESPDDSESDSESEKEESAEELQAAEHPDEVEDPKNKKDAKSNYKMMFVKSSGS

log2 fold change, inactive:
TBC1D23 (UniProt Q9NUY8) -0.046
TFB2M (UniProt Q9H5Q4) 0.012
TGFBRAP1 (UniProt Q8WUH2) 0.046
SNX9 (UniProt Q9Y5X1) 0.04
THRAP3 (UniProt Q9Y2W1) 0.057
SRRM2 (UniProt Q9UQ35) 0.005
SSX2 (UniProt Q16385) -0.065
SMAP (UniProt O00193) -0.049
SMARCA5 (UniProt O60264) 0.068
SPAG9 (UniProt O60271) 0.028
SURF1 (UniProt Q15526) -0.044
TANGO6 (UniProt Q9C0B7) 0
SYNE1 (UniProt Q8NF91) 0.002
STAM2 (UniProt O75886) 0.014
SRSF2 (UniProt Q01130) 0.022
SMAD9 (UniProt O15198) 0.024
SPPL2B (UniProt Q8TCT7) -0.032
SUOX (UniProt P51687) 0.016
SPART (UniProt Q8N0X7) 0.034
TLK1 (UniProt Q9UKI8) -0.041
STXBP5 (UniProt Q5T5C0) 0.025
TCOF1 isoform 4 (UniProt Q13428) 0.024
TERF2IP (UniProt Q9NYB0) 0.024
TARS2 (UniProt Q9BW92) -0.022
